# Autofluor 339: intrinsic fluorescence of library compounds, ex339/em460 – biochemical, MLSMR library, data from DPM-DC assay, artefact control, profiling panel; compound autofluorescence, ex339/em460 nm, NADH buffer; stronger effect = higher value; 1 = no-compound wells, NADH background; hit rate 5.5% among 65,000; fluorescence fold increase at 10 µM;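 active means at 10 µM, mean starting fluorescence two-fold or more over control wells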;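 further: signal is the first read of a kinetic run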
# M1 agonist: activates the M1 muscarinic receptor. CHO-M1 cells, Fluo-4 calcium fluorescence, agonist mode; stronger effect = higher value. B-score at 10 µM. hit rate 3% among 64,000. AID 626;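 active means fluorescence rise, raw or as B-score row- and column-corrected plate score, outside the 99.7% band of its plate's samples, either direction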
# A340 absorber: compound absorbs light at 340 nm; compound absorbance at 340 nm, fold over control; fold change at 10 µM; 65,000 tested, under 10 active; AID 708;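 active means at 10 µM dose, initial 340 nm absorbance at least 2 fold that of control wells; inactive means change under 2 fold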;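 further: initial absorbance extrapolated from kinetic A340 decline of NADH oxidation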
# mHtt clearance: mutant huntingtin protein clearance. HeLa Exon1htt(103Q)mCFP, aggregate imaging; zero = plate's median compound well. inhibition, % at 1.5 µM. hit rate 0.42% among 47,000. AID 853;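 active means inhibition of aggregate fluorescence above about 70%, also judged a hit by eye on the cell image, limit read from the data, passing the limit was not always enough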;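 further: cells exposed to compound for three days before fixation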
# M1 antag: M1 muscarinic receptor (rat) antagonism. P08482. CHO-M1 cells, Fluo-4 calcium, ACh EC80 antagonist mode; stronger effect = lower value. AID 628. B-score at 10 µM. hit rate 3.4% among 64,000;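 active means calcium fluorescence response, raw or row-and-column corrected B-score, differing from the plate sample mean either way at a set confidence level, mostly lower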
# Target sequence (P08482 whole entry, looked up): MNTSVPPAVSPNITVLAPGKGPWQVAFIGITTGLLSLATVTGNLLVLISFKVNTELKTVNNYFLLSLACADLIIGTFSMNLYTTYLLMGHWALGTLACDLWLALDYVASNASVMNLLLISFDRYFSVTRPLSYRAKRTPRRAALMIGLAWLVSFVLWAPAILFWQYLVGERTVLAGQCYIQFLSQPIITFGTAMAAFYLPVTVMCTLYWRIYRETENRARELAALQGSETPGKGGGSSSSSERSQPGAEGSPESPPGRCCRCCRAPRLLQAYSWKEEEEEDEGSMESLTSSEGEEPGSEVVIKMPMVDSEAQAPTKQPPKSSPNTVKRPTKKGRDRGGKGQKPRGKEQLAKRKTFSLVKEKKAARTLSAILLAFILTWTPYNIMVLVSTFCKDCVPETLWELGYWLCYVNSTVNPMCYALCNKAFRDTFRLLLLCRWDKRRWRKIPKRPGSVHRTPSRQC
# NADH coupling: inhibition of NAD/NADH coupling enzymes, library profiling; coupled PK/LDH NADH assays, four targets; IC50, µM (highest dose often 10 µM), inactives show at the highest dose inhibition; hit rate 0.02% among 65,000;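 active means single-dose screening hits from any of four coupled enzyme assays that gave an IC50 when retested across doses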;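 further: the DPM-DC format reads NADH fluorescence rather than 340 nm absorbance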
# M1 antag confirm: M1 muscarinic receptor (rat) antagonism, confirmed; shares compounds with M1 antag; CHO-M1 cells, Fluo-4 calcium, ACh EC80 antagonism; stronger effect = lower value; calcium response (max-min fluorescence) at 10 µM; hit rate 43% among 1,700; AID 677;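 active means calcium response below the same-plate mean of wells given acetylcholine alone at its 80%-effect dose, minus 3 SD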;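 further: raw fluorescence intensity difference in arbitrary instrument units and not normalized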
# mGluR4 antag: mGluR4 (human) activity, M1 antagonist secondary assay. hit rate 0.9% among 1,700. shares compounds with M1 antag. AID 678. fluorescence response (max-min) at 10 µM. CHO-mGluR4 calcium flux, Fluo-4 fluorescence, glutamate EC80; stronger effect = lower value;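 active means fluorescence response below the plate's average for near-maximal glutamate wells, less 3 SD of those wells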;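 further: raw unnormalized fluorescence span taken in the window right after glutamate addition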
# * marks the source's active call; other numbers are inactive results; / = no result given. Rows were chosen to be rich in hits. Some 9.3% of all compounds tested hit in one or more screens of this group.
SMILES,Autofluor 339,M1 agonist,A340 absorber,mHtt clearance,M1 antag,NADH coupling,M1 antag confirm,mGluR4 antag
CCOC(=O)C1=C(C)N=C2SC(CC)C(=O)N2C1c1ccc(OC(C)=O)c(OCC)c1 (configuration not stated),0.98,-0.136,1.11,/,0.848,8.0%,/,/
C=CCOC(=O)C1CC=CCC1C(=O)Oc1ccc(F)cc1F (configuration not stated),1.06,-0.284,1.01,7.8,-0.136,8.0%,/,/
COc1ccc(OC)c(C2C(C(C)=O)=C(O)C(=O)N2Cc2cccnc2)c1 (configuration not stated),1.01,-2.4,1.1,/,-0.82,5.0%,/,/
CSC(=O)CC(=O)NC(=O)c1ccccc1,1,-0.712,1,-63.0,-0.616,4.0%,/,/
CCOc1nc(C#N)nc(N2CCCCC2)n1,1.11,-1.64,1.02,/,-1.2*,1.0%,430*,234
CCOc1ccccc1NC(=O)CSc1nnc2c(CC)c(C)nc(N)n12,1,0.251,0.98,30.1,-0.391,2.0%,/,/
CC(=O)N=c1sc(C(C)(C)C)c(C)n1C,1.04,0.61,0.99,/,-0.317,11.0%,/,/
O=S(=O)(c1cc(-c2nc3ccccc3s2)ccc1Cl)N1CCOCC1,/,/,/,8.5,/,/,/,/
CN(C(=O)c1cc2n(n1)C(C(F)(F)F)CC(c1ccco1)N2)c1ccc(OC(F)(F)F)cc1 (configuration not stated),1.11,0.442,0.97,1.8,0.722,5.0%,/,/
Cc1cc(C)c2nc(N3CCC(C(=O)N4CCCC4)CC3)sc2c1,1.1,-0.104,0.97,30.3,-8*,6.0%,233*,180
O=C(Cn1nnc(-c2cccc(C(F)(F)F)c2)n1)N1CCOCC1,1.14,-0.773,1.09,/,-2.13*,6.0%,661,182
CCOC(=O)c1ccc(N2C(=O)C3CC=CCC3C2=O)cc1 (configuration not stated),1,-0.533,0.98,-86.8,-0.0801,1.0%,/,/
CCCCCn1c(N2CCC(C(N)=O)CC2)nc2c1c(=O)[nH]c(=O)n2C,1.14,0.436,1.02,7.3,0.245,1.0%,/,/
CCOc1cc2oc(=O)c3c(c2cc1Cl)CCC3,1.48,0.703,1.03,/,0.0462,2.0%,/,/
CC1(C)CN=C(NC2CCCCC2)S1,1.06,0.414,1.04,/,-4.76*,1.0%,459*,236
Cc1cccc(OCc2nnc(SCc3cc(=O)n4cc(Br)ccc4n3)o2)c1,1.41,2,1.08,/,-3.03*,8.0%,564,233
COc1cccc(OC)c1NC(=O)Cc1nn(C)c(=O)c2ccccc12,1.09,0.125,1.02,-5.2,0.54,1.0%,/,/
C[N+]12CCC(CC1)C(OC(=O)C(O)(c1ccccc1)c1ccccc1)C2 (configuration not stated),1.07,-1.53,1,/,-16.3*,2.0%,15.8*,243
CCOc1ccccc1N1CCN(S(=O)(=O)c2ccc3c4c(cccc24)C(=O)N3)CC1,1.29,-1.39,1.1,/,-0.554,8.0%,/,/
CN1CCN(c2ccccc2NC(=O)c2ccc(OCc3ccccc3)cc2)CC1,1.12,4.19,1.06,7.6,-2.15*,0.0%,403*,277
CCOC(=O)N1CCC(N2CC34C=CC(O3)C(C(=O)O)C4C2=O)CC1 (configuration not stated),1.05,0.731,0.99,-21.7,-0.574,1.0%,/,/
NC(=O)Cn1nnc(-c2ccc(C(F)(F)F)cc2)n1,1.04,-1.9,1.05,44.4,0.532,3.0%,/,/
S=c1[nH]nc(-c2ccc(Br)cc2)n1Cc1ccco1,1.04,-0.0942,1,72.3*,-10.2*,7.0%,326*,227
Cn1c(-c2cccc(Br)c2)cnc1NCc1cccnc1,1.08,-0.0229,1,-18.7,-6.92*,6.0%,40.2*,166
O=C(c1coc2ccccc2c1=O)N1CCN(c2cccc(C(F)(F)F)c2)CC1,1.15,0.306,1.04,/,-8.74*,4.0%,178*,256
SMILES,Autofluor 339,M1 agonist,A340 absorber,mHtt clearance,M1 antag,NADH coupling,M1 antag confirm,mGluR4 antag
Cc1nc2ncnn2c(N2CCN(c3cccc(C(F)(F)F)c3)CC2)c1C,1.05,-2.08,1,/,-2.59,6.0%,/,/
Cc1nnc(SCCn2c(N3CCN(Cc4ccccc4)CC3)nc3c2c(=O)[nH]c(=O)n3C)s1,1.02,-1.29,0.99,2.8,-4.06*,7.0%,588,246
Cc1sc2nc3ccc(N4CCCCC4)nn3c(=O)c2c1C,2.44*,2.96,1.07,57.8,-2.33*,4.0%,619,222
COC(=O)c1oc2c(c1C)C1(CCC2)SCCS1,1.06,1.16,1.06,-67.1,-6.76*,8.0%,259*,183
COc1cc2[nH]c3c(=O)n(CCN(C(C)C)C(C)C)cnc3c2cc1OC,2.45*,0.72,1.01,/,-4.61*,3.0%,542,171
CCN1CCc2c(C#N)c(N3CCCCC3)nc(NCc3ccccc3)c2C1,1.83,-2.54,1.01,/,-0.462,5.0%,/,/
O=C(c1cccs1)c1cn(CC(=O)N2CCc3ccccc3C2)c2ccccc12,1.03,-0.562,1.03,-11.1,-7.23*,4.0%,699,175
CCN(CC)C(=O)COc1ccc(-c2nnc(N3CCCCC3)c3ccccc23)cc1,1.18,-0.329,1.12,/,-2.91*,6.0%,531*,181
COc1ccc(-c2c(C)nn(-c3ccccc3)c2N)cc1OC,/,/,/,0.6,/,/,/,/
CCOc1ccccc1NC(=O)c1cc(CC(C)C)oc1C,1.11,-0.291,1.03,-13.4,-2.41*,1.0%,650,241
CCOC(=O)c1cc2c(=O)n3cccc(C)c3nc2n(Cc2ccco2)c1=NC(=O)c1ccccc1,/,/,/,13.4,/,/,/,/
COCCNC(C)C(=O)Nc1ccc(Br)cc1 (configuration not stated),1.06,0.275,1.04,/,1.07,17.0%,/,/
CCn1c(=N)n(CC(=O)C23CC4CC(CC(C4)C2)C3)c2ccccc21,0.97,-1.77,0.98,/,-12.1*,3.0%,198*,259
O=C(CN1CCCCC1)Nc1ccccc1,/,/,/,-14.6,/,/,/,/
S=c1[nH]nc(-c2ccncc2)n1Cc1ccco1,1.11,-0.578,1.12,23.9,-0.0811,7.0%,/,/
CSc1nc(C)cc(SCCO)n1,1.1,-0.411,1.02,12.0,0.404,8.0%,/,/
CCCCCn1c(N2CCOCC2)nc2c1c(=O)n(CC(N)=O)c(=O)n2C,1.08,1.05,1.06,-1.7,1.18,4.0%,/,/
COc1cc(C)c(S(=O)(=O)NCc2cccs2)cc1C,1.05,-0.394,1.06,8.9,0.314,4.0%,/,/
CCN1CCN(CCCNC(=O)c2cc3sccc3n2CC)CC1,1.02,-0.0312,0.99,1.5,-1.65*,2.0%,611,231

# Bioassay records from PubChem BioAssay.
